# Source: PubChem BioAssay (NMMLSC)
# RGS7-Gao reg: human RGS7-Galphao interaction regulation | binding response (% of control), % at 10 µM | AID 1439 | 0.35% of 220,000 active | Multiplexed bead flow cytometry, RGS7-Galphao binding; actives lie on both sides; in the data active = binding response below about 49% or above about 150%; inconclusive = no clear call, values can overlap the other calls; inactive = in between;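 note: fluorescent Galphao held in activated GDP-AlF4 state binding bead-coupled RGS7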
# RGS8-Gao reg: human RGS8-Galphao interaction regulation. 0.34% of 220,000 active. multiplexed bead flow cytometry, RGS8-Galphao binding; actives lie on both sides. response (percent of control binding), % at 10 µM. P09471; in the data active = response below about 60% or above about 140%; inactive = in between;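 note: Galphao activated as the GDP aluminium fluoride complex binding bead-coupled RGS8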
# Avidin bead fluor: avidin bead compound fluorescence profile | Avidin beads, compound fluorescence 488/530 nm, flow cytometry; active compounds read high | fluorescence (KMESF) at 10 µM | 0.38% of 220,000 active | AID 1775; in the data active = fluorescence above about 47
# GSH bead fluor: compound fluoresces at 488/530 nm on GSH beads; 0.25% of 190,000 active; GSH beads flow cytometry, compound fluorescence 488/530 nm; active compounds read high; fluorescence (KMESF) at 10 µM; in the data active = fluorescence above about 89;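 note: glutathione beads carrying GST-tagged Bcl family fusion proteins plus one bare bead set; values are compound well signal with DMSO vehicle wells as background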
# RGS16-Gao HTS: regulators of human RGS16-Galphao interaction. O15492+P09471. AID 1441. bead-based flow cytometry RGS16-Galphao binding, fluorescence; actives lie on both sides. binding response (% of control), % at 10 µM. 0.38% of 220,000 active;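 note: Galphao activated by GDP with aluminum fluoride before binding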
# RGS4-Gao reg: modulates binding of RGS4 to human Galphao. Multiplexed bead flow cytometry; actives lie on both sides. binding response (% of control), % at 10 µM. 0.33% of 220,000 active. AID 1415; in the data active = binding response below about 49% or above about 150%; inactive = in between;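 note: fluorescent Galphao activated with aluminum fluoride binding bead-coupled RGS4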
# RGS4-Gao HTS: modulates binding between human RGS4 and Galphao; shares compounds with RGS16-Gao HTS; multiplexed bead flow cytometry, RGS–Galpha-o binding; RGS4–Galpha-o binding response, % at 10 µM; 99% of 1,600 active;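 note: fluorescently labeled Galpha-o bound to GDP with aluminium fluoride binding biotinylated RGS beads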
# Target sequence (P09471 whole entry, looked up): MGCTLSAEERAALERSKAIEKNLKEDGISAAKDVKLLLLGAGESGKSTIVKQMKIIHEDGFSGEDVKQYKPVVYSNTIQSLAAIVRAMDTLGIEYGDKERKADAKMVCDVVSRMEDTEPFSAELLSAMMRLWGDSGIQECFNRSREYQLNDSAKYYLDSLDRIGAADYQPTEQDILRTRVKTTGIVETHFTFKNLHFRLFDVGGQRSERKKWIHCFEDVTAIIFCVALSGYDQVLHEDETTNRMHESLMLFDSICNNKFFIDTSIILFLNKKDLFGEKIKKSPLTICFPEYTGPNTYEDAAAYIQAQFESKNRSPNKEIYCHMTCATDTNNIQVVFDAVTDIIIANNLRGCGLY
# Target sequence (P49798 whole entry, looked up): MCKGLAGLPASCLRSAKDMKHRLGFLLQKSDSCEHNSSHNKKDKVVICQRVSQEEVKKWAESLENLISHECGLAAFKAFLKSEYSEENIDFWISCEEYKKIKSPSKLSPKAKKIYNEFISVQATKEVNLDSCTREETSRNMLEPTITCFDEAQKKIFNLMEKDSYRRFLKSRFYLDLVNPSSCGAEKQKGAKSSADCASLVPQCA
# Biotin-avidin: counter-screen: compounds disrupting biotin binding to avidin beads; shares compounds with RGS16-Gao HTS; streptavidin beads, fluorescein-biotin binding, flow cytometry; inhibition, % at 10 µM; 1,700 tested, under 10 active; AID 1783;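 active = inhibition above 50%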;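 note: median green fluorescence of gated singlet beads compared with DMSO control wells; 0% = DMSO wells and 100% = complete loss of bead fluorescence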
# RGS8-Gao confirm: confirmation of regulators of human RGS8-Galphao interaction | binding response (% of control), % at 10 µM | AID 1836 | bead-based flow cytometry RGS8-Galphao binding, fluorescence; actives lie on both sides | shares compounds with RGS16-Gao HTS | 3% of 1,700 active; in the data active = binding response below about 72% or above about 130%; inactive = in between;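 note: Galphao activated as GDP AlF4 complex before binding bead RGS8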
# RGS7-Gao confirm: confirmation of regulators of human RGS7-Galphao interaction | bead-based flow cytometry RGS7-Galphao binding; actives lie on both sides | shares compounds with RGS16-Gao HTS | response (percent of control binding), % at 10 µM | 7.8% of 1,700 active; in the data active = response below about 75% or above about 130%; inactive = in between;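 note: fluorescent Galphao activated with GDP and aluminum fluoride binding bead-coupled RGS7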
# RGS16-Gao conf: RGS16-Galphao interaction regulation, single point confirmation | shares compounds with RGS16-Gao HTS | bead-based flow cytometry, RGS16-Galphao binding; actives lie on both sides | response (% of control binding), % at 10 µM | 4% of 1,700 active | AID 1838; in the data active = response below about 74% or above about 130%; inactive = in between;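 note: Galphao activated as the GDP aluminium fluoride complex binding bead-coupled RGS16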
# RGS4-Gao confirm: confirmation of regulators of human RGS4-Galphao interaction | AID 1840 | binding response (% of control), % at 10 µM | RGS4-Galphao binding, multiplexed bead flow cytometry; actives lie on both sides | 4% of 1,700 active | shares compounds with RGS16-Gao HTS; in the data active = binding response below about 74% or above about 130%; inactive = in between
# RGS19-Gao conf: confirmation of regulators of human RGS19-Galphao interaction | shares compounds with RGS16-Gao HTS | bead-based flow cytometry RGS19-Galphao binding; actives lie on both sides | response (percent of control binding), % at 10 µM | 5% of 1,700 active; in the data active = response below about 50% or above about 160%; inactive = in between;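 note: 100% = no compound control and 0% = blank background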
# * hit, by the source's call; u = inconclusive; x = not tested or not shown; [ ] = remark or other dose. The list is not random: actives were taken first. Their share in the collection is about 1.2%. Unless noted, the rule behind the calls is not given here.
SMILES,RGS7-Gao reg,RGS8-Gao reg,Avidin bead fluor,GSH bead fluor,RGS16-Gao HTS,RGS4-Gao reg,Biotin-avidin,RGS8-Gao confirm,RGS7-Gao confirm,RGS16-Gao conf,RGS4-Gao confirm,RGS19-Gao conf,others
c1ccc(SSc2ccccc2)cc1,105,64,3,17,-4.9*,100,x,x,x,x,x,x,RGS4-Gao HTS=100*
COc1ccc(NC(=O)Cn2cnc3ccccc3c2=O)cc1OC,94,88,6,17,113,101,x,x,x,x,x,x,
C[C@H](N=C1NS(=O)(=O)c2ccccc21)C(=O)OCc1cc([N+](=O)[O-])cc2c1OCOC2,u,100,x,x,98,95,x,x,x,x,x,x,
Cc1nnc(Nc2ccc3c(c2)ncn3C)c2ccccc12,114,146*[activator],13,25,220,115,1,108,107,106,104,107,RGS4-Gao HTS=115*
Cc1cc(-n2cnnn2)ccc1C(C)C,u,99,11,16,99,100,x,x,x,x,x,x,
Cc1ccc([N+](=O)[O-])cc1NC(=O)Cc1ccc(F)cc1,x,x,x,11,x,x,1,99,102,102,102,99,
COc1ccc(CONS(=O)(=O)c2ccc(NC(C)=O)cc2)cc1Cl,105,102,8,14,106,106,x,x,x,x,x,x,
COc1cc(C(=O)Nc2ccc3c(c2)CCN3C(C)=O)cc(OC)c1OC,186*[activator],109,21,34,170,207*[activator],0,107,112,111,106,118,
CCCCNC(=O)C(=O)NC(C)CCc1ccccc1 (stereo unspecified),100,103,13,36,98,100,x,x,x,x,x,x,
Cc1cc2nc(SCC(=O)Nc3ccccc3C(=O)O)[nH]c2cc1C,100,101,12,14,102,103,x,x,x,x,x,x,
CC1=C(C(N)=O)C(c2cccs2)n2nc(-c3cccc(C)c3)nc2N1 (stereo unspecified),31*,34*,8,17,26,34*,1,100,101,98,98,92,
O=C(Nc1ccc2c(c1)OCO2)C1CCN(C(=O)c2ccc(Cl)cc2)CC1,101,100,12,25,105,102,x,x,x,x,x,x,
Cn1c(CO)cnc1-c1ccccc1,u,132,6,x,150,151*[activator],0,100,99,97,102,99,
O=C(NC12CC3CC(CC(C3)C1)C2)C12CC3CC(C1)CC(n1cnc(Cl)n1)(C3)C2,100,101,11,10,104,100,x,x,x,x,x,x,
CCSc1nnc(NC(=O)[C@H](C)NC(=O)c2ccccc2Cl)s1,u,102,13,18,102,104,x,x,x,x,x,x,
Cc1cc(N2CCOCC2)nc(N2CCOCC2)n1,u,99,11,23,98,102,x,x,x,x,x,x,
COC(=O)c1ccc(C(=O)NC(=S)Nc2ccc3nc(SC)sc3c2)cc1,102,96,4,11,112,110,x,x,x,x,x,x,
